Screens (PubChem)
Dicer processing – blocks human Dicer maturation of pre-miR-21. Q9UPY3. cat-ELCCA pre-miR-21 Dicer processing, chemiluminescence; active compounds read high. z-score at 25 µM. actives 6% (n = 47,000); in the data active means z-score above about 3, passing the limit was not always enough;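 further: higher signal means more uncleaved substrate so more Dicer inhibition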
A number is an active result; . = inactive. Only a selection was taken, and hits are over-represented in it overall.

SMILES	Dicer processing
Cn1c(=O)c([N+](=O)[O-])c(O)c2c(=O)n(-c3ccccc3)c(=O)n(-c3ccccc3)c21	.
Clc1ccc(-c2nc(-c3ccncc3)no2)cc1	.
CCOC(=O)CSC1=C(C#N)C(c2ccc(Br)cc2)CC(=O)N1 (configuration not stated)	.
COc1ccc(C2=NN3C(C2)c2ccccc2OC3c2cccs2)cc1 (configuration not stated)	.
CCOCCOC(=O)COc1ccc2c(=O)c(-c3ccc(Cl)cc3)coc2c1	3.5
O=c1[nH]c2ccc([N+](=O)[O-])cc2nc1/C=C(\O)c1ccccc1	23.8
COc1ccc2c(c1)CCCN2Cc1c[nH]c2ccccc12	.
Cc1ccc(C)n1-c1ccc(-c2n[nH]c(=S)n2-c2ccccc2)cc1	.
CN(C)/C=C(\C#N)S(=O)(=O)c1cccs1	.
COC(=O)C1=C(C)NC(C)=C(C(=O)OC(C)C)C1c1cccc2nonc12 (configuration not stated)	.
O=S(=O)(CCSc1cccs1)c1ccccc1	.
CC12c3ccccc3C(c3ccccc31)C1C(=O)NN(c3ccccc3)C(=O)C12 (configuration not stated)	.
Cc1ccc(C(=O)CSc2n[nH]c(-c3ccco3)n2)cc1C	.
CC1=C(C#N)C(c2ccc3c(c2)CCC(C)(C)O3)C2=C(CCCC2=O)N1 (configuration not stated)	.
COc1ccc(-c2noc(Cc3ccccc3)n2)cc1OC	.
CCSc1nc(N2CCCC2)c2c(c1C#N)CC(C)(C)OC2	.
O=C(O)CCCC(=O)Nc1nc2nccc(-c3ccccc3)n2n1	.
O=c1[nH]cnc2c1cnn2-c1ccc(F)cc1	.
O=C(O)C1CC(=O)N(c2ccc(Oc3ccccc3)cc2)C1 (configuration not stated)	.
S=C1C=C(N2CCCCC2)CC(c2cccs2)S1 (configuration not stated)	4.9
CCCCOC(=O)n1c(=O)oc2cc(S(=O)(=O)Nc3ccc(C)cc3)ccc21	3.3
COc1ccc(C2C(C#N)=C3N=C(N)c4ccccc4N3C3=C2C(=O)CCC3)cc1 (configuration not stated)	.
Cc1cccc(NC(c2ccccc2F)c2ccc3cccnc3c2O)n1 (configuration not stated)	.
CN(C)CCCNc1oc(-c2ccc(F)cc2)nc1C#N	.
Cc1nn(-c2ccc([N+](=O)[O-])cc2)c2[nH]c3ccccc3c(=O)c12	4.2
SMILES	Dicer processing
CC1(C)CSC(=NC2CCCCC2)N1	3.24
Cn1c(=O)c(/C=C/c2ccccc2)nc2ccccc21	.
CCCCOC(=O)C1=C(C)NC2=C(C(=O)CCC2)C1c1ccc(O)c(OC)c1 (configuration not stated)	.
CCOC(=O)N/N=C/c1cc(C(F)(F)F)cc(C(F)(F)F)c1	.
c1ccc(-c2c(-c3ccccc3)n(Cc3ccco3)c3ncn4nc(-c5ccco5)nc4c23)cc1	5.57
Cc1ccc(C(=O)CC(Sc2ccc3ccccc3c2)c2ccsc2)cc1 (configuration not stated)	.
COc1ccc(/C=C2/N=C(c3ccccc3)OC2=O)cc1OCc1ccccc1	.
Cc1csc(-c2cn(C(C)C)c(=O)n(CC(=O)NN)c2=O)n1	.
COC(=O)/C(=C\Nc1ccc(Sc2cc(Cl)ccc2Cl)nc1)NC(=O)c1ccccc1	.
O=C(O)/C=C/C(=O)Nc1ccc(C(=O)O)c(O)c1	4.68
Clc1ccc(/C=N/Nc2ncnc3sccc23)cc1	.
CCOC(=O)C1CCN(C(=O)c2cc(C)nn2C(C)(C)C)CC1	.
O=C(NC1CCCCC1)N1c2ccccc2Sc2ccccc21	.
COc1ccccc1C1CCN(Cc2ccc(Cl)cc2Cl)CC1	.
Cn1c(=O)c2c(ncn2CC(=O)NCCN2CCOCC2)n(C)c1=O	.
CC1CCCC(C)N1C(=O)C1Sc2nnc(-c3ccccc3)n2NC1c1ccc(F)cc1 (configuration not stated)	.
NC(=O)NC(=S)NC(=O)c1ccccc1Cl	.
O=C(CCSc1nnc(NC(=O)Cn2c(=O)sc3ccccc32)s1)Nc1ccccc1	.
O=c1c2c(nc(NCCCO)n1-c1ccccc1)-c1ccccc1CC21CCCCC1	4.3
CC1(C)CCc2cc(/C=C(\C#N)S(C)(=O)=O)ccc2O1	.
Cc1cccc(C)c1NC(=O)c1snnc1C	.
COCCNC(=O)c1nn2c(c1Cl)NC(c1ccc(Br)cc1)CC2C(F)(F)F (configuration not stated)	.
O=C(O)COCC(=O)Nc1ccc(C(F)(F)F)cn1	.
C=CCOC(=O)C1=C(C)NC2=C(C(=O)CCC2)C1c1ccc(C(=O)OC)cc1 (configuration not stated)	.
CCCNC(=O)Cn1cnc2c1c(=O)n(C)c(=O)n2C	.
SMILES	Dicer processing
Cc1nc(Nc2ncc3c(n2)CC(C)CC3=O)nc2ccccc12 (configuration not stated)	.
COc1ccc(O)c(C(=O)C2c3ccccc3C(=O)N2c2ccc(C)cc2)c1 (configuration not stated)	8
Cc1cc(NC(=O)CSc2nnc3c4ccccc4n(C)c3n2)no1	.
CCOC(=O)c1c(C)n(-c2cccc(Br)c2)c2ccc(O)cc12	6.5
COc1cc(C2Nc3ccccc3NC3=C2C(=O)CC(c2ccccc2)C3)cc(Br)c1O (configuration not stated)	4.9
O=C(Nc1nc(-c2ccc(F)c(F)c2)cs1)Nc1ccc(Cl)cc1Cl	.
